Measured values taken from PubChem BioAssay AID1347084 (National Center for Advancing Translational Sciences (NCATS), 2019).
Records with an inconclusive call do not appear. Values without a mark were called inactive. Active and inactive are the calls of the source. Calls come from the whole dose curve.

experiment: qHTS for Inhibitors of the Functional Ribonucleoprotein Complex (vRNP) of Lymphocytic Choriomeningitis Arenaviruses (LCMV): LCMV Confirmatory Screen - GLuc reporter signal; conditions: LCMV minigenome vRNP, Gaussia luciferase reporter; series mostly up to 53.9 µM; activity change, negative = inhibition: at the top concentration

| SMILES | Potency | activity change, negative = inhibition |
| --- | --- | --- |
| CC(=O)[C@H]1CC[C@H]2[C@@H]3CCC4=CC(=O)CC[C@]4(C)[C@H]3CC[C@]12C | 24.3 µM (active) | – |
| CCCCC/C(C=O)=C\c1ccccc1 | – | -14.3% |
| Cc1cc(N)c2ccccc2[n+]1CCCCCCCCCC[n+]1c(C)cc(N)c2ccccc21 | 1.09 µM (active) | – |
| COc1ccc2c(c1OC)CN1CCc3cc4c(cc3C1C2)OCO4 (configuration not stated) | 24.3 µM (active) | – |
| CC1=C(C)C(=O)C(CCCCC#CCCCC#CCO)=C(C)C1=O | 19.3 µM (active) | – |
| C=C(C)[C@H]1Cc2c(ccc3c2O[C@@H]2COc4cc(OC)c(OC)cc4[C@@H]2C3=O)O1 | 0.0544 µM (active) | – |
| CCOC(=O)OCC/C(SC(=O)OCC)=C(\C)N(C=O)Cc1cnc(C)nc1N | – | -12.6% |
| C=C(C)C1Cc2c(ccc3c2OC2COc4cc(OC)c(OC)cc4C2C3=O)O1 (configuration not stated) | 0.0153 µM (active) | – |
| CCCCCN=C(N)N/N=C/c1c[nH]c2ccc(OC)cc12 | 9.68 µM (active) | – |
| Fc1ccc(CNc2ncnc3ccc(F)cc23)cc1 | 8.63 µM (active) | – |
| CC(C)(C)C1CCC(CC2=C(O)c3ccccc3C(=O)C2=O)CC1 (configuration not stated) | 6.11 µM (active) | – |
| O=C(Nc1ccccc1)c1cc([N+](=O)[O-])ccc1Cl | 24.3 µM (active) | – |
| COc1cc2c(cc1OC)CC(=O)N(CCCN(C)C[C@H]1Cc3cc(OC)c(OC)cc31)CC2 | – | -0.473% |
| COc1cccc(-c2ccc(NC(=O)C3=C(C(=O)O)CCC3)c(F)c2)c1 | 3.85 µM (active) | – |
| Oc1cc(Cl)ccc1Oc1ccc(Cl)cc1Cl | 22.2 µM (active) | – |
| Nc1ccc([N+](=O)[O-])cc1O | 62.7 µM (active) | – |
| CC(=O)OCC(=O)[C@@]12N=C(C)O[C@H]1C[C@H]1[C@@H]3CCC4=CC(=O)C=C[C@]4(C)[C@@H]3[C@@H](O)C[C@@]12C | – | 34.7% |
| CCC[C@H](N[C@@H](C)C(=O)N1[C@@H]2CCCC[C@H]2C[C@H]1C(=O)O)C(=O)OCC | – | -6.4% |
| O=C(Nc1ccccc1)Nc1ccc(-c2ccc(C(=O)[C@H]3CCC[C@H]3C(=O)O)cc2)cc1 | – | -16.6% |
| CO/C=C(/C(=O)OC)c1ccccc1Oc1cc(Oc2ccccc2C#N)ncn1 | 4.98 µM (active) | – |
| Cc1cc2c(C(C)C)c(O)c(O)c(C=O)c2c(O)c1-c1c(C)cc2c(C(C)C)c(O)c(O)c(C=O)c2c1O | 6.11 µM (active) | – |
| NC(=O)N/N=C/c1ccc([N+](=O)[O-])o1 | 24.3 µM (active) | – |
| COC(=O)c1nc(Cl)c(Cl)nc1N | 1.72 µM (active) | – |
| CC(C)=CCC/C(C)=C/CC/C(C)=C/CC[C@]1(C)CCc2c(C)c(O)c(C)c(C)c2O1 | – | -18.6% [at 6 µM] |
| Cc1ccc2c(c1)C1CN(C)CCC1N2 (configuration not stated) | – | -10.8% [at 19.4 µM] |
| CC(O)(P(=O)(O)O)P(=O)(O)O | – | -11.6% |
| Cn1cc(-c2ccncc2)c(-c2ccc(OCc3ccc4ccccc4n3)cc2)n1 | 24.3 µM (active) | – |
